# Source: PubChem BioAssay (EPA / NIEHS)
# Values joined by “and” are separate entries in the source; they are usually repeats but may differ in a detail not shown here. Identical values can stand only once. Some compounds were tested as several samples or in several runs, with calls that do not always agree. Active and inactive are the calls of the source. Rule for the calls: active = hit-call score of the fitted dose curve at least 0.9, where 1 is the maximum; inactive = score below 0.9.
# Assay: ATG_PXRE_CIS: Attagene CIS-FACTORIAL HepG2 Assay for human Pregnane X Receptor Element (PXRE) (AID 2282957)
# Conditions: HepG2 Attagene CIS-FACTORIAL PXRE reporter, mRNA; actives raise or lower the signal
# Protocol: ATG_CIS is a cell-based, multiplexed-readout assay that uses HepG2, a human liver cell line, with measurements taken at 24 hours after chemical dosing in a 24-well plate.ATG_PXRE_CIS is one of 52 assay component(s) measured or calculated from the ATG_CIS assay. It is designed to make measurements of mRNA induction, a form of inducible reporter, as detected with fluorescence intensity signals by Reverse transcription polymerase chain reaction (RT-PCR) and Capillary electrophoresis technology.Data from the assay component ATG_PXRE_CIS was analyzed into 1 assay endpoint. This assay endpoint, ATG_PXRE_CIS, was analyzed with bidirectional fitting relative to DMSO as the negative control and baseline of activity. Using a type of inducible reporter, measures of mRNA for gain or loss-of-signal activity can be used to understand the reporter gene at the transcription factor-level as they relate to the gene NR1I2. Furthermore, this assay endpoint can be referred to as a primary readout, because this assay has produced multiple assay endpoints where this one serves a reporter gene function. To generalize the intended target to other relatable targets, this assay endpoint is annotated to the nuclear receptor intended target family, where the subfamily is non-steroidal.
# Human liver HepG2 cells are transiently transfected with multiple reporter transcription units (MRTUs) in 6-well plates using FuGene 6 reagent (Roche; 3 ml FuGene/1 mg DNA). The MRTU constructs are regulated by a cis-regulating element (promoter). […] A major difference between the CIS and TRANS system is that in CIS activities of endogenous TFs are measured, whereas the TRANS assay evaluates changes in activities of exogenous, chimeric NR-Gal4 proteins. […] At the end of 24 hour incubation, total RNA was isolated using TriZol reagent (Invitrogen). The isolated RNA is then reverse-transcribed using oligo(dT) primer and Mo-MLV reverse transcriptase (Invitrogen) with DNAse I (Ambion) treatment for 30 min. The one-tenth of the produced cDNA was amplified by PCR using Taq DNA polymerase (Invitrogen) and two reporter sequence-specific primers. The PCR products were fluorescently labeled by primer extension with 6-arboxyfluorescein (6-FAM) 5'-labeled reporter sequence-specific primer (2 min at 95 C, 20 s at 68 C and 10 min at 72 C) and these products were digested with 5U of HpaI (New England Biolabs) for 2h at 37 C. The fragments were purified using Qiaquick PCR columns (Qiagen), analyzed on an ABI 3130xL genetic analyzer (Applied Biosystems) with peak positions identified by using a set of X-rhodamine (ROX)-labeled MapMarker1000 molecular weight standards (BioVentures). The raw capillary electrophoresis data was processed using Attagraph software (Attagene).
SMILES,AC50,outcome
CC(C)(C#N)N=NC(C)(C)C#N,79.6 µM (active),–
O=[N+]([O-])c1ccc(Nc2ccccc2)cc1,26.9 µM (active),–
CCCCCCCCCCCCN(C)C,58.6 µM (active),–
O=C=Nc1ccc(Cl)cc1,–,inactive
CCOC(=O)CC(=O)CCl,–,inactive
NNCCO,–,inactive
N#Cc1ccncc1,–,inactive
Cc1cccc(OP(=O)(Oc2cccc(C)c2)Oc2cccc(C)c2)c1,1.32 µM (active),–
CC(F)(F)CC(F)(F)F,–,inactive
O=[N+]([O-])c1cccc2ccccc12,27.6 µM (active),–
Oc1c(Cl)cc(Cl)cc1Cl,–,inactive
C#CCO,–,inactive
CN(C)[C@@H]1C(=O)C(C(N)=O)=C(O)[C@@]2(O)C(=O)C3=C(O)c4c(O)ccc(Cl)c4[C@@](C)(O)[C@H]3C[C@@H]12,–,inactive
O=c1oc2ccccc2c(O)c1C(CC(O)c1ccc(-c2ccc(Br)cc2)cc1)c1ccccc1 (stereo not given),8.03 µM (active) and 7.59 µM (active),–
CCCCC(CC)COC(=O)Cl (stereo not given),–,inactive
CC(c1ccccc1)(c1ccc(O)cc1)c1ccc(O)cc1,2.92 µM (active),–
C=C(C)C(=O)OCCCCOC(=O)C(=C)C,–,inactive
ClCc1ccccc1Cl,38.3 µM (active),–
CC(=O)C(F)(F)C(F)(F)F,–,inactive

SMILES,AC50,outcome
Brc1ccc(Oc2c(Br)cc(Br)cc2Br)c(Br)c1,–,inactive
O=CCCl,37.2 µM (active),–
CC(C)C(C)(N)C#N (stereo not given),26 µM (active),–
O=C(Cc1ccccc1)OCCc1ccccc1,–,inactive
Cc1cc(C)cc(C)c1,–,inactive
Cc1cc(SCc2sc(-c3ccc(C(F)(F)F)c(F)c3)nc2C)ccc1OCC(=O)O,1.32 µM (active),–
O=c1[nH]c(=O)n(Cl)c(=O)n1Cl,52.5 µM (active),inactive
Brc1ccc(Br)cc1,–,inactive
N#CCCC(Br)(C#N)CBr (stereo not given),33.4 µM (active),–
COc1ccc([N+](=O)[O-])cc1O,–,inactive
Nc1ccc(N)cc1,33 µM (active),inactive
C1CN2CCN1CC2,–,inactive
C=C(C)C(=O)OCC(CC)CCCC (stereo not given),–,inactive
Cc1cc(Cl)ccc1OC(C)C(=O)O (stereo not given),–,inactive
CCC(C)(C#N)N=NC(C)(C#N)CC (stereo not given),22 µM (active),–
Cc1cc(Cl)ccc1N,32.8 µM (active),inactive
CCOC(=O)c1ccccc1S(=O)(=O)NC(=O)Nc1nc(Cl)cc(OC)n1,5.49 µM (active),–
CCCCC(CC)C(=O)Cl (stereo not given),–,inactive
